In PubChem BioAssay one finds composite z-score, composite Z-score and z-score data, which are given here for 5 compounds.

The structures appear in SMILES notation. Active and inactive are the calls of the source.

Assay [1] addresses Albumin (Bos taurus) (UniProt P02769). Kind of assay: compounds binding labelled BSA control protein – biochemical, small-molecule microarray, Alexa647 label, 635/667 nm fluorescence, artefact control for SMM control protein annotation, profiling panel (AID 1118).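 Note: score merges 667 nm emission intensity and signal-to-noise per printed compound spot.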 Conditions: BSA-A647 binding, fluorescence 635 nm, higher = more signal.
A short description of assay [2]: probe aXIP binding to arrayed compounds – biochemical, NeuroSMM set, 635/667 nm fluorescence, primary screen (AID 1119).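 Note: probe is the protein aXip251-270 applied at 1 µg/mL to compound-printed slides; binding of probe to printed compounds measured as 667 nm fluorescence plus signal to noise.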 Conditions: small-molecule microarray, higher = more signal, called active from +8 up or from −8 down.
Assay [3] in a line: probe aNOTCH3 binding on compound microarray – biochemical, small-molecule microarray, 635/667 nm fluorescence, primary screen (AID 1120).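 Note: probe is a biotin-tagged antibody raised against NOTCH3 rather than NOTCH3 protein; score merges spot fluorescence near 667 nm with spot signal to noise.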 To be noted: higher = more signal.
The nature of assay [4]: probe aNOTCH2 binding on compound microarray – biochemical, small-molecule microarray, 635/667 nm fluorescence, primary screen (AID 1121).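 Note: score merges feature fluorescence read at 667 nm with its signal to noise.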 Conditions: higher = more signal.
Assay [5] deals with Carbonic anhydrase 2 (Homo sapiens) (UniProt P00918). Nature of the assay: compounds binding carbonic anhydrase 2 – biochemical, small-molecule microarray, Alexa647-labelled CAII, profiling panel (AID 1122). Conditions: CAII-A647 binding fluorescence, higher = more signal.
The nature of assay [6]: COS7 lysate on small-molecule microarray, probe aHis, 635 nm (AID 1123).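 Note: z-score combines 667nm fluorescence intensity with signal-to-noise per printed compound spot.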 Conditions: COS7 cell lysate, fluorescence, higher = more signal.
Assay [7] is described as follows: probe aLAP1 signal on lysate-treated microarray – cell lysate, small-molecule microarray, COS7 lysate, primary screen (AID 1124).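 Note: lysate comes from COS7 cells expressing LAP1 and is applied at 0.3 µg/mL; score merges spot fluorescence near 667 nm with signal-to-noise over triplicate slides.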 Conditions: probe aLAP1, fluorescence, higher = more signal.
Assay [8] deals with Sam68 (KHDRBS1). Kind of assay: compounds binding KHDRBS1 protein – biochemical, small-molecule microarray, 635 nm fluorescence, primary screen (AID 1125).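 Note: score merges 667 nm channel intensity with signal to noise over triplicate slides.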 To be noted: higher = more signal.
Assay [9] concerns Chordin-like protein 2 (CHRDL2). Kind of assay: compounds binding chordin-like 2 – biochemical, small-molecule microarray, 635 nm fluorescence, primary screen (AID 1126).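 Note: printed compound slides probed with Chrdl2 protein at 4 µg/mL for 1 h at 4 C; score merges 667 nm emission intensity with signal to noise over three replicate slides.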 To be noted: fluorescence 635 nm, higher = more signal.
The target in assay [10] is Concanavalin-A (Canavalia ensiformis) (UniProt P02866). Kind of assay: compounds binding concanavalin A lectin – biochemical, small-molecule microarray, Alexa647 label, 635 nm, artefact control for SMM control protein annotation, primary screen (AID 1127).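 Note: z combines 667 nm emission intensity with signal-to-noise across three replicate slides.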 To be noted: ConA-A647 binding fluorescence, higher = more signal.
Concanavalin-A (Canavalia ensiformis), sequence (P02866 whole entry, looked up): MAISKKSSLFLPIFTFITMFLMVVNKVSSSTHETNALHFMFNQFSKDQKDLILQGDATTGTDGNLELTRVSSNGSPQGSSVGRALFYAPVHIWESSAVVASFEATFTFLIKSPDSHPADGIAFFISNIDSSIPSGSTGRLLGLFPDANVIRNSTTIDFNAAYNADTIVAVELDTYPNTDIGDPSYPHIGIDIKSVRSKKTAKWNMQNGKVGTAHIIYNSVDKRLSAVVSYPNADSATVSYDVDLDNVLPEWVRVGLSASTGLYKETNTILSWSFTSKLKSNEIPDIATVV
The nature of assay [11]: compounds binding Alexa647 anti-His antibody – biochemical, small-molecule microarray, 635 nm fluorescence, artefact control for SMM control protein annotation, primary screen (AID 1128).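 Note: score merges feature fluorescence with signal-to-noise for each printed compound spot.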 To be noted: higher = more signal.
Assay [12] deals with Human papillomavirus type 1a E7 protein (residues 1-88). Nature of the assay: HPV1a E7 small-molecule binders, primary screen, biochemical, small-molecule microarray, residues 1-88, 635 nm (AID 1129). To be noted: small-molecule microarray binding, fluorescence 635 nm; higher = more signal.
Assay [13] has as its target Focal adhesion kinase 1 (Homo sapiens) (UniProt Q05397). Nature of the assay: PTK2 protein binding on printed compound slides – biochemical, small-molecule microarray, 635/667 nm fluorescence, BSA, DTT, primary screen (AID 1130).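 Note: composite of spot emission at 667 nm and signal to noise over triplicate slides.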 Conditions: 635 nm fluorescence, higher = more signal.
The test system of assay [14] is Fibrinogen (Alexa647-labelled). Nature of the assay: Alexa647-fibrinogen binding to printed small molecules – biochemical, small-molecule microarray, 635/667 nm fluorescence, artefact control for SMM control-protein annotation, profiling panel (AID 1131).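 Note: z-score merges 667 nm fluorescence with per-spot signal-to-noise over triplicate slides.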 Conditions: fibrinogen-A647 binding fluorescence, higher = more signal.
In assay [15] the target is Follistatin (Homo sapiens) (UniProt P19883). Nature of the assay: FST protein binding to printed compounds – biochemical, small-molecule microarray, 635/667 nm fluorescence, primary screen (AID 1132). Conditions: 635 nm fluorescence, higher = more signal.
Follistatin (Homo sapiens), sequence (P19883 whole entry, looked up): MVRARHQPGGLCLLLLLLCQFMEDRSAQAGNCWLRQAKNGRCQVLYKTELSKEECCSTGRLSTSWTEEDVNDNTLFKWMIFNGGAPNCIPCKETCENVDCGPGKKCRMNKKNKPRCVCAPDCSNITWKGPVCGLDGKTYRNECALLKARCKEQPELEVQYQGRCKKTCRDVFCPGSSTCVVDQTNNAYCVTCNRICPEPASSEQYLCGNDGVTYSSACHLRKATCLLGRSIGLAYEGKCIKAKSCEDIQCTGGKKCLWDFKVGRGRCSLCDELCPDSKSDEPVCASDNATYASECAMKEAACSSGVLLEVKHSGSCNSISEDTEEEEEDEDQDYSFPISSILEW
The target in assay [16] is Fibroblast growth factor 2 (Homo sapiens) (UniProt P09038). Nature of the assay: basic fibroblast growth factor binding to printed compounds – biochemical, small-molecule microarray, 635/667 nm fluorescence, primary screen (AID 1133). To be noted: FGF2, fluorescence 635/667, higher = more signal.
Fibroblast growth factor 2 (Homo sapiens), sequence (P09038 whole entry, looked up): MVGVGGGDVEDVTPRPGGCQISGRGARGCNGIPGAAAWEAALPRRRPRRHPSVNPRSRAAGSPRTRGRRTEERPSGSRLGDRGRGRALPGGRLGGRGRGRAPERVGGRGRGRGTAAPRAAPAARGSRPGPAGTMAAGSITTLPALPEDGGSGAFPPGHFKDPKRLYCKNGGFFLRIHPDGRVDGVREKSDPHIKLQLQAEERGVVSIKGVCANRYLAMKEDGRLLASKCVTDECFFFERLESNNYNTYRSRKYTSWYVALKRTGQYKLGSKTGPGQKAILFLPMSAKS
Assay [17] is described as follows: JC-1 mitochondrial potential readout, lung cancer cells – cell-based, A549, JC-1 fluorescence, basal, 24 h, 100 nL, profiling panel (AID 1138).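 Note: A549 lung adenocarcinoma cells under basal conditions with no added stimulus; test concentration not given here.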 To be noted: higher = more signal.
The test system of assay [18] is Lefty1. Kind of assay: Lefty1 protein binding to printed compounds – biochemical, small-molecule microarray, 635/667 nm fluorescence, primary screen (AID 1139). To be noted: fluorescence 635/667, higher = more signal.
Assay [19] relates to wheat germ agglutinin (Triticum aestivum), Alexa647-labelled. Kind of assay: Alexa647-WGA lectin binding to printed small molecules – biochemical, small-molecule microarray, 635/667 nm fluorescence, artefact control for SMM control-protein annotation, profiling panel (AID 1140).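 Note: score merges 667 nm feature emission with signal to noise over triplicate slides.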 To be noted: WGA-A647 binding, 635 nm fluorescence, higher = more signal.
In assay [20] the target is Luciferin 4-monooxygenase (Photinus pyralis) (UniProt P08659). Nature of the assay: inhibition of purified Photinus pyralis luciferase – biochemical, luminescence, purified enzyme, 2006 set, primary screen (AID 1141).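 Note: cell-free assay with purified firefly luciferase at 100 ng per well in PBS; test concentration not given here.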 Conditions: purified firefly luciferase, SteadyGlo luminescence, 30 min; higher = more signal, called active from +8 up or from −8 down.
Luciferin 4-monooxygenase (Photinus pyralis), sequence (P08659 whole entry, looked up): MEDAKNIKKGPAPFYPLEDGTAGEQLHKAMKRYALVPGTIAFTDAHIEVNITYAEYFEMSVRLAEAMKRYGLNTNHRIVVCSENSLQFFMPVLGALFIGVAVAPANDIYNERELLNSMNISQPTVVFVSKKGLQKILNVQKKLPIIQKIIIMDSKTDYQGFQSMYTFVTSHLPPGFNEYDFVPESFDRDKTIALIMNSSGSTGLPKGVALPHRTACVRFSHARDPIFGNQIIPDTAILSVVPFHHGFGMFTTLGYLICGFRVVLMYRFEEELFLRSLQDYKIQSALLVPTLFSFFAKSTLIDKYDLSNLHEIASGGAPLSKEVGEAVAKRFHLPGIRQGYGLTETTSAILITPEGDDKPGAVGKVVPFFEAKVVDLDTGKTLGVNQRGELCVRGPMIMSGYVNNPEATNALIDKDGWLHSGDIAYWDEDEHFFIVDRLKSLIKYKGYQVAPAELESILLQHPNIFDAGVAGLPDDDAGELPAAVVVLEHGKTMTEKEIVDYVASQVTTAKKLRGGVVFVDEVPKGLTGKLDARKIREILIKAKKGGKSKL

Albumin (Bos taurus), sequence (P02769 whole entry, looked up): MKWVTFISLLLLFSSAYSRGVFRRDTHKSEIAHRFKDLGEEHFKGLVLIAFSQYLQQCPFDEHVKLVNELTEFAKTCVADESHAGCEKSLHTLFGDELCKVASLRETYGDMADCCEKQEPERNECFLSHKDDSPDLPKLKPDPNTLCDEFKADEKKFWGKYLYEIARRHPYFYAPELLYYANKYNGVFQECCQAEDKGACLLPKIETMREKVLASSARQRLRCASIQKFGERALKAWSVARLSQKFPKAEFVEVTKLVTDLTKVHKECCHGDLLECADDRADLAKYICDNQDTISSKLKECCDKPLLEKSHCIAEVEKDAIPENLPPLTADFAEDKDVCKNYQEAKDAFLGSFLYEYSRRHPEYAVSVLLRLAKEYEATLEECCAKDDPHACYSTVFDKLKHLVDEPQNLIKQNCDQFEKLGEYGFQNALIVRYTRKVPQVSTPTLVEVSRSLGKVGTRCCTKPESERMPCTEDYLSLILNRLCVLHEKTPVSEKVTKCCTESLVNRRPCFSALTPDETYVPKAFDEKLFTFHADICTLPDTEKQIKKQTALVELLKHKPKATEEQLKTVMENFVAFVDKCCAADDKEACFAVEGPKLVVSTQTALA
Focal adhesion kinase 1 (Homo sapiens), sequence (Q05397 whole entry, looked up): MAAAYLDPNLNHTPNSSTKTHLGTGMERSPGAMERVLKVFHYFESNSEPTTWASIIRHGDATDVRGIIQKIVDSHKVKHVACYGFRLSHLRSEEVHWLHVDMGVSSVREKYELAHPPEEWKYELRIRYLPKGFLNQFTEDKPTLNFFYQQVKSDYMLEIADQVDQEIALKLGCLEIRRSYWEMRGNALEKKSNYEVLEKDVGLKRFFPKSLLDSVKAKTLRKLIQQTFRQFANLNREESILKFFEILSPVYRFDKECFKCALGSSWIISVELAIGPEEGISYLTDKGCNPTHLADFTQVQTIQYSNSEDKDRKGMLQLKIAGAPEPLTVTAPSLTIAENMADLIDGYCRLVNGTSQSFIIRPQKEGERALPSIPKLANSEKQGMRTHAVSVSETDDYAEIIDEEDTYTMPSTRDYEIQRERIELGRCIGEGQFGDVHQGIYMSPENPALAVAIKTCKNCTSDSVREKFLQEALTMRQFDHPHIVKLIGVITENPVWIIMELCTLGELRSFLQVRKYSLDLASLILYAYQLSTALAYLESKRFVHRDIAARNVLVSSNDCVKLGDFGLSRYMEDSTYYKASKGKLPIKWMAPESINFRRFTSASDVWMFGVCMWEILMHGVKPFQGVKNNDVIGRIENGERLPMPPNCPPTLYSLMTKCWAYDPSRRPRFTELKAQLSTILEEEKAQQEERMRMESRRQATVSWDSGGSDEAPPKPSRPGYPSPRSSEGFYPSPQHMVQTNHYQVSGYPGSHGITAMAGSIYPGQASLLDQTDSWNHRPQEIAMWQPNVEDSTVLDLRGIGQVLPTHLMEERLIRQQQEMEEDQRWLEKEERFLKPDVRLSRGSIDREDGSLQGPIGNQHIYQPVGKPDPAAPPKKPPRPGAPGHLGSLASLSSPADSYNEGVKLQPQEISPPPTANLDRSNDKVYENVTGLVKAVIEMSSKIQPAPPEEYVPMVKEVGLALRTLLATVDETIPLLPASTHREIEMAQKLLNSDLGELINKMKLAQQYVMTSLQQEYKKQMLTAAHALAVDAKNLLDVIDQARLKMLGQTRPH

As for `CCCC=C(CCC)[C@@H](NC(=O)c1ccc(C(=O)OC)cc1)c1ccc(C(=O)OC)cc1`, the composite z-score in [1] is 0.781; in assay [3], 0.0847; in assay [4], 0.0522; in assay [5], 0.203; in [6], 2.45; in assay [7], 0.718. Further, the composite z-score was 0.417 in assay [8]; 0.031 in [9]; 0.251 in [10]; -0.202 in [11]; 0.33 in assay [12]; 0.723 in assay [13]. Besides, the composite z-score in [14] is 0.146; in [15] it was 0.0388; in [16], -1.47; in assay [18], -0.799; in assay [19], 0.315. Besides, the composite Z-score in [2] is 0.0466 (inactive). The z-score was -0.699 in assay [17] and 1.3 (inactive) in assay [20].

In the case of `C#CCN(C(=O)OC(C)(C)C)[C@H](CO)c1ccccc1`, the composite z-score was 0.632 in assay [1]; -0.0043 in [3]; -0.146 in assay [4]; 0.0604 in assay [5]; 0.125 in [6]; 0.183 in [7]. Also, the composite z-score in [8] amounted to 0.689; in assay [9] it was 0.105; in assay [10], 0.0388; in assay [11], 0.137; in assay [12], 0.266; in [13], 0.0987. Also, the composite z-score is -0.0218 in assay [14]; -0.0032 in [15]; 0.579 in assay [16]; 0.543 in [18]; -0.174 in assay [19]. For the same compound, the composite Z-score in assay [2] was 0.32 (inactive). Besides, the z-score in assay [17] is -0.766; in assay [20], 0.978 (inactive).

Regarding `C=CCNC(=O)[C@H]1[C@@H]2C(=O)O[C@@H](c3ccccc3)[C@@H](c3ccccc3)N2[C@@H](c2ccc(O)cc2)[C@]12C(=O)Nc1ccc(C#CCC(C(=O)OC)C(=O)OC)cc12`, the composite z-score in assay [1] is 0.0574; in assay [3], -0.217; in assay [4] it was 0.0098; in [5], 0.649; in [6], 1.23; in [7], 0.877. The composite z-score is 0.421 in [8]; 0.952 in [9]; -0.273 in assay [10]; 2.01 in assay [11]; 1.08 in assay [12]; 0.144 in assay [13]. For the same compound, the composite z-score in assay [14] is -0.078; in assay [15], 0.636; in [16] it was 0.497; in [18], 0.0372; in assay [19] it was -0.0126. Moreover, the composite Z-score in assay [2] is -0.209 (inactive). In addition, the z-score is 0.243 in assay [17] and -1.37 (inactive) in [20].

As to `C[N+](C)(C)CCCC[C@@H]1NC(=O)[C@H]2C[C@@H](C(=O)NCCCCCN)[C@@H](c3ccc(O)cc3)N2C1=O`, the composite z-score in assay [1] is 0.567; in [3], -0.0586; in [4], -0.053; in assay [5], 0.67; in assay [6], 1.14; in [7] it was 0.736. The composite z-score stood at 1.3 in assay [8]; 0.444 in [9]; 1.18 in assay [10]; 3.32 in assay [11]; 1.21 in assay [12]; 0.599 in assay [13]. The composite z-score was found to be 1.04 in assay [14]; 1.39 in [15]; 1.66 in assay [16]; 1.7 in assay [18]; 1.36 in [19]. Further, the composite Z-score in [2] was -0.116 (inactive). Further, the z-score in assay [17] is 0.729; in assay [20], -0.993 (inactive).

In the case of `COC(=O)C(CC#Cc1ccc2c(c1)[C@]1(C(=O)N2)[C@H](c2ccc(OCCO)cc2)N2[C@H](c3ccccc3)[C@H](c3ccccc3)OC(=O)[C@H]2[C@@H]1C(N)=O)C(=O)OC`, the composite z-score in assay [1] was 0.734; in assay [3] it was -0.209; in assay [4], -0.136; in [5], 0.389; in assay [6], 2.2; in [7], 0.431. Moreover, the composite z-score is 1.06 in assay [8]; -0.907 in assay [9]; 1.14 in assay [10]; 2.32 in assay [11]; 1.21 in [12]; 0.307 in assay [13]. For the same compound, the composite z-score in [14] was 0.858; in [15] it was 0.0592; in [16], -0.379; in assay [18], -0.269; in [19], 0.397. The composite Z-score in assay [2] is -0.0003 (inactive). Further, the z-score was -0.616 in assay [17] and -1.38 (inactive) in assay [20].
